Data published in PubChem BioAssay (NCI).
“And” between values parts separate entries of the source, which are not always exact repeats. Equal entries are not always repeated. The panel holds about 79,000 compounds, 15% with a hit somewhere; the sample as a whole holds those more often. Rule as the data show it: active = growth inhibition above about 70%; inactive = the rest.

Tests used:
[1] = NCI Yeast Anticancer Drug Screen. Data for the rad50 strain (AID 155);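 also: 0% = growth of vehicle-only cultures of the same strain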; conditions: S. cerevisiae rad50 strain growth inhibition; at 50.0 µM; hits give high values
Summary of the method: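 Compounds were tested on a yeast strain with an engineered DNA damage repair alteration; the reported value is growth inhibition normalised to vehicle treatment.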

[2] = NCI Yeast Anticancer Drug Screen. Data for the mec2-1 strain (AID 157); conditions: S. cerevisiae mec2-1 strain, at 50.0 µM, hits give high values
Summary of the method: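 Growth inhibition is read against vehicle-treated controls after compound exposure of the mec2-1 yeast strain, which is defective in DNA damage repair or cell cycle control.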

[3] = NCI Yeast Anticancer Drug Screen. Data for the sgs1 mgt1 strain (AID 161);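 also: 0% = growth of cultures given vehicle only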; conditions: S. cerevisiae sgs1 mgt1 strain, at 50.0 µM, hits give high values
Summary of the method: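 Growth of a repair-deficient yeast mutant was monitored after compound treatment and expressed as inhibition relative to vehicle-treated cultures.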

[4] = NCI Yeast Anticancer Drug Screen. Data for the cln2 rad14 strain (AID 165);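 also: 0% = growth equal to vehicle treated cultures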; conditions: S. cerevisiae cln2 rad14 strain, at 50.0 µM, hits give high values
Summary of the method: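 Growth inhibition, relative to vehicle-treated controls, is the read-out. The test organism is a yeast strain with defined genetic alterations, cln2 rad14.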

[5] = NCI Yeast Anticancer Drug Screen. Data for the bub3 strain (AID 167); conditions: S. cerevisiae bub3 mutant strain, at 50.0 µM, hits give high values
Summary of the method: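 Growth of a checkpoint-deficient yeast mutant is measured after compound exposure. Values represent inhibition relative to vehicle.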

[6] = NCI Yeast Anticancer Drug Screen. Data for the mlh1 rad18 strain (AID 175); conditions: S. cerevisiae mlh1 rad18 strain growth inhibition; at 50.0 µM; hits give high values
Summary of the method: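 Cells of a genetically altered yeast strain, deficient in DNA damage repair, were treated with compound. Their growth was then compared with that of vehicle-treated cultures to give inhibition.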

Measured: growth inhibition

O=C(CCCCCCCCC(=O)NCC1(c2ccccc2)CCN(Cc2ccccc2)CC1)NCC1(c2ccccc2)CCN(Cc2ccccc2)CC1
inactive: [1] -7.45% and 8.25% | [2] -17.1% and 6.25% | [3] -13.8% and -19.2% | [4] -11.4% and 2.2% | [5] 10.4% and 3.6% | [6] -0.55% and 26.4%

CC(=O)OC(COC(=O)c1ccccc1)C(OC(C)=O)C(OC(C)=O)C(COC(=O)c1ccccc1)OC(C)=O (stereo unspecified)
inactive: [1] 3.7% and 3.5% | [2] -7.8% and 2.5% | [3] -7.65% and -9.85% | [4] -18.9% and -21.4% | [5] -3.3% and -2.7% | [6] 5.45% and 17%

C=C1C(=O)OC2/C=C(/C)C3CC(O)C(C)(CC(OC(=O)/C(C)=C/C)C12)O3 (stereo unspecified)
inactive: [1] -9.75% and -7.75% | [2] -12.9% and -20.4% | [3] -6.85% and 0.45% | [4] 13.4% and 8.45% | [5] -5.25% and -26.3% | [6] -5.35% and 2.9%

Nc1cccc2cc(S(=O)(=O)O)ccc12
inactive: [1] 10.6% and -6.9% | [2] 22.9% and -9.85% | [3] -24.9% and -1.25% | [4] -2.75% and -50.2% | [5] -1.65% and -11.9% | [6] -5.5% and -35.7%

O=C1NC(=O)C(=Nc2c(O)[nH]c(=O)[nH]c2=O)C(=O)N1
inactive: [1] 2.65% and -11% | [2] -11.9% and -14.3% | [3] 2.3% and -10.6% | [4] -25.2% and -31.8% | [5] 1.1% and 16.6% | [6] 12.1% and -13.1%

COC1OC(CO)C(O)C(O)C1N1C(=O)c2ccccc2C1=O (stereo unspecified)
inactive: [1] 9.35% and -4.5% | [2] -4.15% and 8.4% | [3] 22.6% and -3.85% | [4] 7.95% and -15.8% | [5] 12.2% and 4.45% | [6] 19% and -3.45%

COc1ccc(Cc2c3cc(O)c(=O)cc-3ccn2C)cc1OC
inactive: [1] 2.75% and 47.7% | [2] 14.2% and 24.5% | [3] 23.4% and 22.3% | [4] 32.2% and 8.35% | [5] 29.2% and 5.5% | [6] 28.1% and 17.9%

CC1(C)OCC(C2OC(C)(C)OC2C2OC(O)C=CC2=O)O1 (stereo unspecified)
inactive: [1] 19.8% and 18.5% | [2] 18.9% and 2.1% | [3] 24.6% and 6.5% | [4] 9.05% and -4.9% | [5] 24.9% and 10.9% | [6] 20.3% and 10.6%

CC(COC(=O)c1ccccc1)NC1CCCCC1 (stereo unspecified)
inactive: [1] 12.3% and 21.9% | [2] 1.05% and -0.85% | [3] 13.7% and 10.7% | [4] -27.6% and -0.55% | [5] -10.3% and 0.7% | [6] 10.4% and -0.2%

CCOC(=O)CNC(=O)c1ccccc1
inactive: [1] 3.7% and -12.2% | [2] -7% and -36.4% | [3] -9.55% and -7.05% | [4] -8% and -13.8% | [5] -2.35% and 27.1% | [6] -1% and -4.65%

O=C(O)C1=C/C(=C(/c2ccccc2)c2cc(C(=O)O)c(O)c3ccccc23)c2ccccc2C1=O
inactive: [1] 4.2% and -7.7% | [2] -29.1% and -27.1% | [3] -21.2% and -34.4% | [4] 22.7% and 23.1% | [5] -9.45% and -3.8% | [6] -1.45% and -4.1%

C[N+](C)(C)CCOP(=O)(O)OP(=O)([O-])OCC1CCC(n2ccc(N)nc2=O)O1 (stereo unspecified)
inactive: [1] 7.7% and 4.45% | [2] -11.1% and 0.25% | [3] -18.8% and 9.2% | [4] 5.8% and -2.15% | [5] -38.6% and 2.55% | [6] -38.8% and -3.45%

O=C(O)c1cc(O)c(O)c(O)c1
inactive: [1] 5.3% and 1.55% | [2] -12.6% and -7.9% | [3] 2.2% and 15.6% | [4] 15.6% and -9.5% | [5] 2.25% and 2.85% | [6] 5.8% and 3%

O=C1C(O)=C(Cl)C(=O)C(O)=C1Cl
inactive: [1] 6.7% and 13.6% | [2] 2.3% and -26.3% | [3] -2.15% and 25.3% | [4] -0.2% and 5.3% | [5] 29.9% and -11.3% | [6] -12.9% and -3.2%

O=C(Nc1ccccc1)C1CCCCC1CO (stereo unspecified)
inactive: [1] 18.9% and 7.15% | [2] 5.95% and 17.4% | [3] 9.95% and 22.1% | [4] 7% and 7.1% | [5] 2.65% and -6.15% | [6] 5.95% and 31.8%

CCCN=C(N)C(N)=NCCC (tested in a mixture with another compound)
inactive: [1] 0.4% and 6.5% | [2] -3.95% and 7.35% | [3] 9% and 26.4% | [4] -21.4% and 7.55% | [5] 12.6% and 3.75% | [6] 6.65% and 10%

CCCCCC(O)C1C(=O)OC(C)C(O)/C=C/C=C/C=C/C=C\C=C(\C)C(O)CC(O)CC(O)CC(O)CC(O)CC(O)CC1O (stereo unspecified)
inactive: [1] 2.6% and 13.8% | [2] 16.9% and -17.5% | [3] -18.1% and -4.65% | [4] 68.2% and 1.3% | [5] 5.85% and 12.3% | [6] 62.3% and 6.3%

NNS(=O)(=O)c1ccc(Cl)cc1
inactive: [1] -3.5% and 13.2% | [2] -19.1% and 2.45% | [3] -5.45% and 6.6% | [4] 13.4% and -4.4% | [5] 22.9% and 9.8% | [6] -8.3% and 7%

Cc1ccc(S(=O)(=O)NC(C(=O)O)C(C)C)cc1 (stereo unspecified)
inactive: [1] 11.5% and -39.5% | [2] 3.75% and -12.9% | [3] -8.8% and -51.1% | [4] -1.2% and -20.2% | [5] 35% and -16.2% | [6] 0.45% and -18.9%

CC(O)COc1ccc(C2CCCCC2)cc1 (stereo unspecified)
inactive: [1] 27.9% and 8% | [2] 10.4% and -21.6% | [3] 7.3% and 16.4% | [4] -10.2% and -25.9% | [5] -2.55% and -5.5% | [6] -11.6% and 13%

O=c1[nH][nH]c(=O)c2ccccc12
inactive: [1] 7.4% and 8.6% | [2] -24.6% and -7.45% | [3] -23.8% and -6.7% | [4] -1.3% and -12.8% | [5] -10.3% and -0.95% | [6] 2.75% and 25.1%
